Reference: PubChem BioAssay (EPA / NIEHS)
Values joined by “and” are separate entries in the source; they are usually repeats but may differ in a detail not shown here. Identical values can stand only once. Records with an inconclusive call do not appear. Active and inactive are the calls of the source. The calls were made as follows, unless noted: active = hit-call score of the fitted dose curve at least 0.9, where 1 is the maximum; inconclusive = response in the unintended direction; inactive = score below 0.9.

Biological target: human Peroxisome Proliferator-activated Receptor delta (PPARd), PPARD (gene 5467) (UniProt Q03181)
Sequence (Q03181 whole entry, looked up): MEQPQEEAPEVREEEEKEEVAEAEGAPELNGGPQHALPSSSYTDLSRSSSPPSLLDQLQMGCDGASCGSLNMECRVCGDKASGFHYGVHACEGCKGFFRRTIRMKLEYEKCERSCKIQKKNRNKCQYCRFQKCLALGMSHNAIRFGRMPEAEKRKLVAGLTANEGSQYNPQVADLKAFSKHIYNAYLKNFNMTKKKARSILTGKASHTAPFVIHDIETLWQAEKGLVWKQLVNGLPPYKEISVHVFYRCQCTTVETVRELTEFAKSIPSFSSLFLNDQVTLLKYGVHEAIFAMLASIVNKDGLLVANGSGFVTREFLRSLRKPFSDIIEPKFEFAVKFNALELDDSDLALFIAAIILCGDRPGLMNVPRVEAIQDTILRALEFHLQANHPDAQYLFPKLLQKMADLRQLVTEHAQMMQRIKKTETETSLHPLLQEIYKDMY
Assay: ATG_PPARd_TRANS: Attagene TRANS-FACTORIAL HepG2 Assay for human Peroxisome Proliferator-activated Receptor delta (PPARd) (AID 2283002)
Conditions: not given
In short: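 Read-out is induced reporter mRNA, quantified by RT-PCR with fluorescent labelling and capillary electrophoresis after 24 h dosing. Cells are HepG2 transiently carrying multiple GAL4-UAS reporter units driven by exogenous NR-GAL4 chimeras; DMSO serves as baseline.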

Q: Which outcome does the source give for `F[Si-2](F)(F)(F)(F)F` here?
A: inactive

Q: Which outcome does the source give for `CNS(=O)(=O)C(F)(F)C(F)(F)C(F)(F)C(F)(F)C(F)(F)C(F)(F)C(F)(F)C(F)(F)F` here?
A: inactive

Q: For `COc1ccccc1C=O`, which outcome is on record?
A: inactive

Q: How did the outcome turn out when `CSc1ccc(Cl)cc1` was run?
A: inactive

Q: Which outcome does the source give for `CCOC(OCC)OCC` here?
A: inactive

Q: For `Cc1ccc(O)c(-n2nc3ccccc3n2)c1`, which outcome is on record?
A: inactive

Q: `CC(C)Nc1ccc(NC(C)C)c2c1C(=O)c1ccccc1C2=O` was tested. Which outcome did it give?
A: inactive

Q: How did the outcome turn out when `OCCCc1cccnc1` was run?
A: inactive

Q: Which outcome does the source give for `CC(C)CCCC(C)CCO` (centres undefined) here?
A: inactive

Q: For `CCC/C=C/CO`, which outcome is on record?
A: inactive

Q: Which outcome does the source give for `CC1=CCC(=O)O1` here?
A: inactive

Q: Which outcome does the source give for `CCc1cccc(C)c1N(C(=O)C(=O)O)C(C)COC` (centres undefined) here?
A: inactive

Q: `C[C@]12CC[C@H]3C(=CCc4cc(O)ccc43)[C@@H]1CCC2=O` was tested. Which outcome did it give?
A: inactive

Q: Which outcome does the source give for `O=C(O)CCC(F)(F)C(F)(F)C(F)(F)C(F)(F)C(F)(F)C(F)(F)C(F)(F)F` here?
A: inactive

Q: For `CC1=CC2C3C=CC(C3)C2C1C` (centres undefined), which outcome is on record?
A: inactive

Q: For `Nc1c(Br)cc([N+](=O)[O-])cc1Br`, which outcome is on record?
A: inactive

Q: How did the outcome turn out when `O=C1C=CC(=O)N1c1ccc(Cc2ccc(N3C(=O)C=CC3=O)cc2)cc1` was run?
A: inactive

Q: `CC(C)(C)C(=O)C1C(=O)c2ccccc2C1=O` was tested. Which outcome did it give?
A: inactive

Q: With `OCCCC(F)(F)C(F)(F)C(F)(F)C(F)(F)C(F)(F)C(F)(F)C(F)(F)C(F)(F)F` as the molecule, how does the outcome read?
A: inactive

Q: For `N#Cc1ccccc1O`, which outcome is on record?
A: inactive

Q: How did the outcome turn out when `CCCCCCCCCc1ccc(OCCO)cc1` was run?
A: inactive

Q: How did the AC50 turn out when `CCCCCCCCCCCC(=O)Cl` was run?
A: 125 µM (active)

Q: `CN(C)C(C)(C)CO` was tested. Which outcome did it give?
A: inactive

Q: How did the outcome turn out when `Cc1ccc(O)cn1` was run?
A: inactive

Q: Which outcome does the source give for `Cc1cc(O)c(C(C)(C)C)cc1C(C)(C)C` here?
A: inactive

Read-out: Intercellular Adhesion Molecule 1 (ICAM1), ICAM1 (gene 3383)
Assay: BSK_3C_ICAM1: BioMAP Diversity Plus: 3C Assay for Intercellular Adhesion Molecule 1 (ICAM1) Biomarker Activity (AID 2283003; active = hit-call score of the fitted dose curve at least 0.9, where 1 is the maximum; inactive = score below 0.9)
Conditions: primary human endothelial cells (HUVEC); actives raise or lower the signal
In short: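 Human vascular endothelial primary cells, 3C conditions, 24 h treatment. ICAM-1 by ELISA.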

Q: `CNS(=O)(=O)C(F)(F)C(F)(F)C(F)(F)C(F)(F)C(F)(F)C(F)(F)C(F)(F)C(F)(F)F` was tested. Which outcome did it give?
A: inactive

Q: For `Cc1ccc(O)c(-n2nc3ccccc3n2)c1`, which outcome is on record?
A: inactive

Q: Which outcome does the source give for `OC(O)C(F)(F)C(F)(F)F` here?
A: inactive

Q: `CC(C)CCCC(C)CCO` (centres undefined) was tested. Which AC50 did it give?
A: 35.5 µM (active)

Q: With `C[C@]12CC[C@H]3C(=CCc4cc(O)ccc43)[C@@H]1CCC2=O` as the molecule, how does the outcome read?
A: inactive

Q: How did the outcome turn out when `O=C(O)CCC(F)(F)C(F)(F)C(F)(F)C(F)(F)C(F)(F)C(F)(F)C(F)(F)F` was run?
A: inactive

Q: How did the outcome turn out when `CC1=CC2C3C=CC(C3)C2C1C` (centres undefined) was run?
A: inactive

Q: With `O=C(Cl)C(F)(F)C(F)(F)C(F)(F)C(F)(F)C(F)(F)C(F)(F)F` as the molecule, how does the outcome read?
A: inactive

Q: `Nc1cc([N+](=O)[O-])cc(Cl)c1O` was tested. Which outcome did it give?
A: inactive

Q: Which AC50 does the source give for `O=C1C=CC(=O)N1c1ccc(Cc2ccc(N3C(=O)C=CC3=O)cc2)cc1` here?
A: 9.7 µM (active)

Q: For `NC(=O)C(F)(F)C(F)(F)C(F)(F)C(F)(F)C(F)(F)C(F)(F)C(F)(F)F`, which outcome is on record?
A: inactive

Q: For `C=CC(=O)OCC(F)(F)C(F)(F)C(F)(F)COC(=O)C=C`, which AC50 is on record?
A: 46.5 µM (active)

Q: Which AC50 does the source give for `OCCCC(F)(F)C(F)(F)C(F)(F)C(F)(F)C(F)(F)C(F)(F)C(F)(F)C(F)(F)F` here?
A: 22.4 µM (active) and 45.5 µM (active)

Q: Which AC50 does the source give for `Cc1cc(O)c(C(C)(C)C)cc1C(C)(C)C` here?
A: 8.46 µM (active)

Biological target: human Retinoic Acid Receptor beta (RARb), RARB (gene 5915) (UniProt P10826)
Sequence (P10826 whole entry, looked up): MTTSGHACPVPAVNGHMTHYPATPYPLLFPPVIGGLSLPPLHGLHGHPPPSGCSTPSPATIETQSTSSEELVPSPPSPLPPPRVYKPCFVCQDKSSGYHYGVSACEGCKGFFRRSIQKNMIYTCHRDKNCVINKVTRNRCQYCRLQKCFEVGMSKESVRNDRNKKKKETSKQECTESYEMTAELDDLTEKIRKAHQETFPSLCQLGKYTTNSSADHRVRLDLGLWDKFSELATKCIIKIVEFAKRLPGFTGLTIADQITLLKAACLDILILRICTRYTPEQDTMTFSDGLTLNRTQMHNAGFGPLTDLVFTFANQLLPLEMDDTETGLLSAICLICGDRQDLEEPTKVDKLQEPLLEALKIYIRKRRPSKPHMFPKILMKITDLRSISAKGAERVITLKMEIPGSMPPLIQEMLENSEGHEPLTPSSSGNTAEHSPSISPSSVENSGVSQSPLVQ
Assay: ATG_RARb_TRANS: Attagene TRANS-FACTORIAL HepG2 Assay for human Retinoic Acid Receptor beta (AID 2283004)
Conditions: not given
In short: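 HepG2, transient MRTU transfection, NR–Gal4 chimera, 24 h treatment; RT-PCR plus CE fluorescence detection of reporter mRNA; gain of signal vs DMSO.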

Q: `CCOCN(C(=O)CS(=O)(=O)O)c1c(C)cccc1CC` was tested. Which outcome did it give?
A: inactive

Q: For `F[Si-2](F)(F)(F)(F)F`, which outcome is on record?
A: inactive

Q: How did the outcome turn out when `CNS(=O)(=O)C(F)(F)C(F)(F)C(F)(F)C(F)(F)C(F)(F)C(F)(F)C(F)(F)C(F)(F)F` was run?
A: inactive

Q: How did the outcome turn out when `Cc1ccc(O)c(-n2nc3ccccc3n2)c1` was run?
A: inactive

Q: How did the outcome turn out when `CC(C)Nc1ccc(NC(C)C)c2c1C(=O)c1ccccc1C2=O` was run?
A: inactive

Q: Which outcome does the source give for `C#CC(O)CCC` (centres undefined) here?
A: inactive

Q: For `CC1=CCC(=O)O1`, which outcome is on record?
A: inactive

Q: How did the outcome turn out when `C[C@]12CC[C@H]3C(=CCc4cc(O)ccc43)[C@@H]1CCC2=O` was run?
A: inactive

Q: `CC(C)(C)c1cc(Cc2cc(C(C)(C)C)c(O)c(C(C)(C)C)c2)cc(C(C)(C)C)c1O` was tested. Which outcome did it give?
A: inactive

Q: With `O=C(Cl)C(F)(F)C(F)(F)C(F)(F)C(F)(F)C(F)(F)C(F)(F)F` as the molecule, how does the outcome read?
A: inactive

Q: Which outcome does the source give for `c1ccc(C[P+](c2ccccc2)(c2ccccc2)c2ccccc2)cc1` here?
A: inactive

Q: With `CC(C)(C)C(=O)C1C(=O)c2ccccc2C1=O` as the molecule, how does the outcome read?
A: inactive

Q: How did the outcome turn out when `NC(=O)C(F)(F)C(F)(F)C(F)(F)C(F)(F)C(F)(F)C(F)(F)C(F)(F)F` was run?
A: inactive

Q: `OCCCC(F)(F)C(F)(F)C(F)(F)C(F)(F)C(F)(F)C(F)(F)C(F)(F)C(F)(F)F` was tested. Which outcome did it give?
A: inactive

Q: With `Cc1cc(O)c(C(C)(C)C)cc1C(C)(C)C` as the molecule, how does the outcome read?
A: inactive

Biological target: Retinoic acid receptor alpha (Homo sapiens) (UniProt P10276)
Sequence (P10276 whole entry, looked up): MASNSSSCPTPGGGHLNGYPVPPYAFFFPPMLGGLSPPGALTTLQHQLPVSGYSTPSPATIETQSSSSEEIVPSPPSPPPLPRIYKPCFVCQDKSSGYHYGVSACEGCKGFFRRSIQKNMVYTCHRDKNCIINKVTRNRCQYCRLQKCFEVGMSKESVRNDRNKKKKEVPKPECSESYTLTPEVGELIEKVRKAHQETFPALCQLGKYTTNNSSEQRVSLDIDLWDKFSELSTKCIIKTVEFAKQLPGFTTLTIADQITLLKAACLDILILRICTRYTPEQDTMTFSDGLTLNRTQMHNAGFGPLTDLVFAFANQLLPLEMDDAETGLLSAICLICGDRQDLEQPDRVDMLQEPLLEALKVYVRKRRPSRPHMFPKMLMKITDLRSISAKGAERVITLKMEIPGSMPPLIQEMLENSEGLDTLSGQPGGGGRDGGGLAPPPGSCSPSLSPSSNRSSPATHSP
Assay: ATG_RARa_TRANS: Attagene TRANS-FACTORIAL HepG2 Assay for human Retinoic Acid Receptor alpha (RARa) (AID 2283005)
Conditions: not given
In short: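 Reporter transcripts, measured by RT-PCR with fluorescent labeling and capillary electrophoresis after 24 h dosing, reflect activity of an exogenous human RARa–GAL4 fusion in transiently transfected HepG2. Fitted for increase relative to DMSO.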

Q: Which outcome does the source give for `CNS(=O)(=O)C(F)(F)C(F)(F)C(F)(F)C(F)(F)C(F)(F)C(F)(F)C(F)(F)C(F)(F)F` here?
A: inactive

Q: Which outcome does the source give for `CCOC(OCC)OCC` here?
A: inactive

Q: For `OCCCc1cccnc1`, which outcome is on record?
A: inactive

Q: How did the outcome turn out when `CCC/C=C/CO` was run?
A: inactive

Q: For `CC1=CCC(=O)O1`, which outcome is on record?
A: inactive

Q: Which outcome does the source give for `C[C@]12CC[C@H]3C(=CCc4cc(O)ccc43)[C@@H]1CCC2=O` here?
A: inactive

Q: How did the outcome turn out when `CC(C)(C)c1cc(Cc2cc(C(C)(C)C)c(O)c(C(C)(C)C)c2)cc(C(C)(C)C)c1O` was run?
A: inactive

Q: For `O=C(Cl)C(F)(F)C(F)(F)C(F)(F)C(F)(F)C(F)(F)C(F)(F)F`, which outcome is on record?
A: inactive

Q: With `c1ccc(C[P+](c2ccccc2)(c2ccccc2)c2ccccc2)cc1` as the molecule, how does the outcome read?
A: inactive

Q: For `O=C1C=CC(=O)N1c1ccc(Cc2ccc(N3C(=O)C=CC3=O)cc2)cc1`, which outcome is on record?
A: inactive

Q: `CC(C)(C)C(=O)C1C(=O)c2ccccc2C1=O` was tested. Which outcome did it give?
A: inactive

Q: With `NC(=O)C(F)(F)C(F)(F)C(F)(F)C(F)(F)C(F)(F)C(F)(F)C(F)(F)F` as the molecule, how does the outcome read?
A: inactive

Q: Which outcome does the source give for `OCCCC(F)(F)C(F)(F)C(F)(F)C(F)(F)C(F)(F)C(F)(F)C(F)(F)C(F)(F)F` here?
A: inactive

Q: With `N#Cc1ccccc1O` as the molecule, how does the outcome read?
A: inactive

Q: Which outcome does the source give for `Cc1cc(O)c(C(C)(C)C)cc1C(C)(C)C` here?
A: inactive
